The full list was thinned out, with hits kept by preference.
HTT-AS act = HTT-AS promoter activation; 48,000 compounds, 0.24% hits; HEK293 HTT-AS promoter firefly luciferase reporter, 24 h; response scale: percent change from vehicle, -100% = no light; Potency, µM (top dose mostly 57.5 µM), actives largely listed as activators; AID 1508624; also: nearly all actives have a fitted effect of over 55% in size
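HEK293 luciferase promoter-reporter cells (2,500/well) plated 24 h, then compounds added at up to 57.5 uM final for 24 h at 37 °C. Firefly luminescence by Dual-Glo, normalized to vehicle (0%) and zero RLU (-100%).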
NTMT1 inhibitor = blocks human N-terminal methyltransferase 1 activity; Q9BV86; NTMT1 MTase-Glo SAH luminescence, purified enzyme; Potency, µM (series often up to 114 µM), hits mostly inhibitors; 59,000 compounds, 2.5% hits; AID 1645870; also: nearly all actives have a fitted effect of over 65% in size
Target sequence (Q9BV86 whole entry, looked up): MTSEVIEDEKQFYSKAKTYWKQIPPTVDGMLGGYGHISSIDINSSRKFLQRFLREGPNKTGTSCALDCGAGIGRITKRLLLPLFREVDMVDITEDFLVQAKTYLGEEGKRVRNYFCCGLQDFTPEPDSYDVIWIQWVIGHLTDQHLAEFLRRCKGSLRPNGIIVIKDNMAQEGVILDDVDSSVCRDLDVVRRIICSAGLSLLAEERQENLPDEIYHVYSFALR
HTT promoter inh = inhibitors of huntingtin promoter activity; HEK293 HTT promoter firefly luciferase reporter, 24 h; Potency, µM (highest dose often 57.5 µM), hits mostly inhibitors; 48,000 compounds, 0.93% hits; also: nearly all actives have a fitted effect of over 50% in size
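Firefly luciferase readout (Dual-Glo, 10 min RT) after 24 h, 37 °C compound exposure (final up to 57.5 uM) of HEK293 reporter cells cultured 24 h beforehand; PTC124 at 50 uM final as control inhibitor; activity scaled vehicle 0%, zero RLU -100%.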
A number is an active result; ! = a repeat was not active; [ ] = remark or other dose. Calls follow the shape of the dose curve; as a rule, active = well fitted curve in the direction sought with a large enough effect; inconclusive = small, poorly fitted or top-dose-only effect, or another doubt; inactive = no such curve, though single readings can be large; an effect the other way counts as inactive or inconclusive.

What do the screens show for `Cc1csc(CNc2ncnc3ccc(-c4ccoc4)cc23)c1`?
NTMT1 inhibitor: inactive

Results for CCOC(=O)C1CCN(C(=O)C(C)(C)NC(=O)Nc2cccc(OC)c2)CC1 ?
NTMT1 inhibitor: inactive

How did Cc1cc2c(s1)c1cnn(Cc3ccc(Cl)cc3)c(=O)c1n2C do in these assays?
NTMT1 inhibitor: 89µM

How did CC1CCC2(C=O)C(CO)=CCCC2C1(C)CC(=O)O (stereo not given) do in these assays?
NTMT1 inhibitor: inactive

How did C[C@@H]1[C@H]2[C@H](O[C@@H]3O[C@H](CO)[C@@H](O)[C@H](O)[C@H]3O)OC=C(C(=O)O)[C@H]2C[C@@H]1O do in these assays?
NTMT1 inhibitor: inactive

What do the screens show for `COc1ccnc2[nH]cc(C(=O)C(=O)N3CCN(C(=O)c4ccccc4)CC3C)c12` (stereo not given)?
NTMT1 inhibitor: inactive

Results for CCOC(=O)c1cnc2ccc(OC)cc2c1NCCc1ccccc1 ?
HTT-AS act: inactive; NTMT1 inhibitor: inactive; HTT promoter inh: 32µM

Results for Cc1ccc(-n2nc(C(C)(C)C)cc2NC(=O)NCc2cc(F)ccc2Oc2ccc3c(cnn3CCO)c2)cc1 ?
NTMT1 inhibitor: inactive

Results for O=C(Nc1c(-c2cccs2)nc2ccccn12)c1ccc(Cl)cc1 ?
NTMT1 inhibitor: inactive

What do the screens show for `FC(F)(F)c1ccc(CSc2nc3ncc(Br)cc3[nH]2)cc1`?
NTMT1 inhibitor: inactive

How did Cc1ccc(OCC(=O)Nc2cccc(-c3nc4ccccc4o3)c2C)cc1C do in these assays?
HTT-AS act: inactive; NTMT1 inhibitor: inactive; HTT promoter inh: inconclusive

What do the screens show for `CC1(C)OB(c2ccc(O)c3ncc(N4CCNCC4)cc23)OC1(C)C`?
NTMT1 inhibitor: 79µM

Results for Cc1cccc(-c2noc(-c3ccc(N4CCN(C)CC4)c([N+](=O)[O-])c3)n2)c1 ?
HTT-AS act: inactive; NTMT1 inhibitor: inactive; HTT promoter inh: 1.4µM

How did CCOc1cc(N2CCC(O)CC2)ccc1Nc1ncc2c(n1)N(C)c1ccccc1C(=O)N2C do in these assays?
HTT-AS act: inactive; NTMT1 inhibitor: inconclusive; HTT promoter inh: inactive

What do the screens show for `Clc1cccc(-c2ccc3ncnc(NCc4ccc5c(c4)OCO5)c3c2)c1`?
NTMT1 inhibitor: inactive

Results for CC1(COc2ccc(CC3SC(=O)NC3=O)cc2)CCCCC1 (stereo not given) ?
HTT-AS act: inactive; NTMT1 inhibitor: inconclusive; HTT promoter inh: inactive

How did Cc1csc(CNc2ncnc3ccc(-c4ccc5c(c4)OCO5)cc23)c1 do in these assays?
NTMT1 inhibitor: inactive

Results for Cc1ccc(S(=O)(=O)Nc2cnccc2C(=O)Nc2nc(C(=O)O)cs2)cc1 ?
NTMT1 inhibitor: inactive

What do the screens show for `CC1(C)CCC[C@@]2(C)C1[C@H](OC(=O)/C=C/C=C/C(=O)O)C=C1COC(=O)[C@@]12O` (stereo not given in full)?
NTMT1 inhibitor: inactive

What do the screens show for `COc1cc(C2CC(=O)c3c([nH]c(C(=O)OC4CCCC4)c3C)C2)cc(OC)c1OC` (stereo not given)?
HTT-AS act: inactive; NTMT1 inhibitor: inactive; HTT promoter inh: 4.5µM

How did Cc1sc2c(c1C)c(=O)n(Cc1ccccc1)c(=O)n2Cc1ccc(F)cc1 do in these assays?
HTT-AS act: inactive; NTMT1 inhibitor: inactive; HTT promoter inh: inactive

What do the screens show for `O=C(NCc1cccc(Cl)c1)C1CCCN(c2nn3cc(-c4ccc(F)cc4)nc3s2)C1` (stereo not given)?
HTT-AS act: inactive; NTMT1 inhibitor: inactive; HTT promoter inh: 2.5µM

Results for C[C@H]1[C@H](C)CC[C@]2(C(=O)O)CC[C@]3(C)C(=CCC4[C@@]5(C)C[C@@H](O)[C@H](O)C(C)(C)C5CC[C@]43C)[C@H]12 (stereo not given in full) ?
NTMT1 inhibitor: inactive

What do the screens show for `COC1(CC(C)C)NC(=O)C(O)(Cc2ccccc2)NC1=O` (stereo not given)?
NTMT1 inhibitor: inactive

What do the screens show for `Cc1ccc(CN2CCCn3nc(C(=O)NCc4cc(C)ccc4C)cc3C2=O)cc1`?
HTT-AS act: inactive; NTMT1 inhibitor: inactive; HTT promoter inh: 28µM

What do the screens show for `O=c1c(Nc2ccc(Br)c(Br)c2)c(Nc2nnc(-c3ccncc3)s2)c1=O`?
NTMT1 inhibitor: 79µM

How did FC(F)(F)c1ccccc1-c1nc(NCc2ccc(-c3ccc4c(c3)OCO4)cc2)c2ccccc2n1 do in these assays?
NTMT1 inhibitor: inactive

What do the screens show for `CNc1oc(-c2cccc(Cl)c2)nc1C#N`?
NTMT1 inhibitor: inactive

How did CC(C)c1cc(-c2n[nH]c(=O)n2-c2ccc3c(ccn3C)c2)c(O)cc1O do in these assays?
HTT-AS act: inactive; NTMT1 inhibitor: 28µM!; HTT promoter inh: inconclusive

How did COc1ccc(NC(=O)Cn2c(=O)oc3ccccc32)cc1 do in these assays?
HTT-AS act: inactive; NTMT1 inhibitor: 89µM; HTT promoter inh: inactive

How did Cc1ccc2nc(-c3cc(NC(=O)COc4ccc(C)c(C)c4)ccc3Cl)oc2c1 do in these assays?
HTT-AS act: 2.5µM; NTMT1 inhibitor: inactive; HTT promoter inh: inactive

Results for O=C(Nc1cc(C(F)(F)F)cc(C(F)(F)F)c1)Nc1nnc(-c2ccncc2)s1 ?
NTMT1 inhibitor: inactive

Results for COc1ccccc1N=c1scc(-c2ccc(S(=O)(=O)N3CCCC3)cc2)n1C ?
HTT-AS act: inactive; NTMT1 inhibitor: inactive; HTT promoter inh: 3.2µM

Results for CC(C)n1nc(-c2ccc(NC(=O)Nc3cccc(C(F)(F)F)c3)cc2)c2c(N)ncnc21 ?
NTMT1 inhibitor: inactive

What do the screens show for `Cc1ccc(C)c(Nc2nc3nonc3nc2Nc2cccc(C)c2C)c1`?
HTT-AS act: inactive; NTMT1 inhibitor: inactive; HTT promoter inh: inconclusive

What do the screens show for `CCOc1ccc(CCNC(=O)c2ccc(N3N=C(C)CC3=O)cc2)cc1OCC`?
NTMT1 inhibitor: inactive

What do the screens show for `CC[C@H](c1ccc(O)cc1)[C@@H](CC)c1ccc(O)cc1`?
HTT-AS act: inactive; NTMT1 inhibitor: 11µM; HTT promoter inh: inactive

What do the screens show for `O=C(CCn1cccn1)Nc1cccc(C(F)(F)F)c1`?
HTT-AS act: inactive; NTMT1 inhibitor: inactive; HTT promoter inh: inactive

Results for CCOc1ccc(NCc2cccn2-c2nnc(N3CCC(C(=O)NCc4ccccc4Cl)CC3)s2)cc1 ?
HTT-AS act: inactive; NTMT1 inhibitor: inactive; HTT promoter inh: 22µM

Results for Cc1cc2c(s1)c1cnn(Cc3ccc(F)c(Cl)c3)c(=O)c1n2C ?
NTMT1 inhibitor: inactive

What do the screens show for `CC1CCN(c2nnc(-n3cccc3CNc3cccc(F)c3)s2)CC1`?
HTT-AS act: inactive; NTMT1 inhibitor: inactive; HTT promoter inh: 5.6µM

How did CCOC(=O)c1ccc(Nc2nc3nonc3nc2Nc2cccc(C)c2C)cc1 do in these assays?
HTT-AS act: inactive; NTMT1 inhibitor: inactive; HTT promoter inh: 2.2µM

Results for O=C(O)c1cccc(S(=O)(=O)Nc2nccs2)c1 ?
NTMT1 inhibitor: inactive

How did COc1cc(C(CC(=O)Nc2cc(C)ccn2)N2Cc3ccccc3C2=O)cc(OC)c1OC (stereo not given) do in these assays?
HTT-AS act: inactive; NTMT1 inhibitor: inactive; HTT promoter inh: inactive
